Results as given in PubChem BioAssay.
Unmarked numbers belong to inactive results. For part of these data: Potency and affinity values are given separately. The list shows a part of the results. Entries that show only a call come without a potency. Calls of active or inactive are those of the source.

How the values were obtained:
[1] = molecular target: Inward rectifier potassium channel 2 (Mus musculus) (UniProt P35561); test: inhibition of Kir2.1 inward rectifier potassium flux – cell-based, FluxOR thallium flux, duplicate, confirmation (AID 2032); settings: Kir2.1-expressing cells, FluxOR thallium flux fluorescence, at 10 µM; active compounds read low
[2] = parental HEK293 cell activity, no Kir2.1 – FluxOR thallium flux, duplicate, single concentration, counter-screen for Kir2.1 inhibitor project, confirmation (AID 2105;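 active means dye signal at least 3 control SD above or below untreated wells in both duplicates, raw fluorescence within 3, either direction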); settings: parental HEK293 cells, FluxOR thallium flux fluorescence, at 10 µM; 0% = unstimulated blank wells
[3] = molecular target: Voltage-gated inwardly rectifying potassium channel KCNH2 (Homo sapiens) (UniProt Q12809); test: hERG block by Kir2.1 inhibitor candidates – cell-based, thallium flux, counter-screen for Kir2.1 inhibitor project (AID 2236; call rule not given here;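 further: host cells are CHO cells stably expressing hERG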); settings: hERG-expressing cells, at 10 µM; active compounds read high
[4] = molecular target: Potassium channel subfamily K member 9 (Homo sapiens) (UniProt Q9NPC2); test: human KCNK9 potassium channel blockers – cell-based, selectivity assay for Kir2.1 inhibitor project (AID 2329; call rule not given here); settings: KCNK9-expressing cells, ion flux inhibition, at 10 µM; active compounds read high
[5] = molecular target: Inward rectifier potassium channel 2 (Mus musculus) (UniProt P35561); test: Kir2.1 potassium current inhibition – cell-based, secondary, automated electrophysiology, Kir2.1 inhibitor project (AID 463252; call rule not given here); settings: Kir2.1 cells, automated patch-clamp current inhibition, at 25 µM; active compounds read high
[6] = nonspecific voltage dye response without TRPC6 – cell-based, parental HEK293, counter-screen for TRPC6 modulator project, confirmation (AID 488924;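 active means membrane potential signal moves up or down beyond 5 SD from buffer-only wells, on both duplicate plates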); settings: parental HEK293, membrane potential dye fluorescence; at 10 µM
[7] = membrane potential response modulators in host HEK293 cells – cell-based, second counter-screen, parental HEK293, membrane potential dye, counter-screen for TRPC6 modulator project, confirmation (AID 488926;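 active means membrane potential signal drops by more than 5 SD from the mean control signal, in both duplicate plates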); settings: parental HEK293, membrane potential dye fluorescence; at 10 µM; after compound, maximal acetylcholine stimulation
[8] = test system: Transient receptor potential cation channel subfamily C member 4 (mouse); test: off-target membrane potential effects via mouse TRPC4 – cell-based, HEK293 TRPC4/mu-opioid, membrane potential dye, selectivity assay for TRPC6 modulator project, confirmation (AID 488927;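 active means membrane potential signal moved up or down beyond 5 SD of buffer control wells, in both duplicate plates, actives on both sides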); settings: membrane potential fluorescence, at 10 µM
[9] = test system: TRPC4 (transient receptor potential cation channel C4), mouse; test: DAMGO-evoked mouse TRPC4 response blockade – cell-based, second screen, HEK293 TRPC4/mu-opioid, membrane potential dye, selectivity assay for TRPC6 modulator project, confirmation (AID 488928;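 active means drop in membrane potential signal beyond 5 SD of the control wells in both duplicate plates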;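 further: TRPC4 counter screen for TRPC6 hits run under conditions tuned for TRPC6 not TRPC4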); settings: membrane potential dye fluorescence, at 10 µM, stimulated with maximal-effect DAMGO; active compounds read high
[10] = molecular target: Short transient receptor potential channel 6 (Mus musculus) (UniProt Q61143); test: blockers of TRPC6 cation channel activity – HEK293 cells, membrane potential dye, duplicate, confirmation (AID 488960;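 active means fluorescence ratio falls more than 5 SD below the full-stimulation control mean, in both duplicate runs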;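 further: integrated fluorescence ratio of peak minus minimum over baseline after agonist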); settings: ACh-evoked depolarization, at 10 µM; active compounds read high
[11] = molecular target: Short transient receptor potential channel 6 (Mus musculus) (UniProt Q61143); test: mouse TRPC6 channel activators, confirmation, HEK293 cells, membrane potential dye, duplicate (AID 488961;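 active means ratio signal rise beyond 5 SD above unstimulated control wells' mean, seen in both duplicate runs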); settings: HEK293-TRPC6 membrane potential dye fluorescence, FDSS, at 10 µM; active compounds read high
[12] = parental CHO-K1 cell activation, no KCNQ2 – FluxOR thallium flux, duplicate, counter-screen for KCNQ2 potentiator project, confirmation (AID 2282;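 active means signal rise of at least 3 SD above the untreated control mean, in both duplicate wells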;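 further: counter screen of KCNQ2 potentiator hits so any rise reflects channel-independent effects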); settings: parental CHO-K1 cells, FluxOR thallium flux fluorescence; at 10 µM; active compounds read high; zero = vehicle mean+3SD, 100% = vehicle-minus-blank window
[13] = molecular target: Potassium voltage-gated channel subfamily KQT member 1 (Homo sapiens) (UniProt P51787); test: KCNQ1 activation in stable CHO cells – cell-based, FluxOR thallium flux, selectivity assay for KCNQ2 potentiator project, confirmation (AID 2283;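 active means fluorescence ratio rise of at least 3 SD of vehicle wells above their mean, in both replicate wells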); settings: FluxOR thallium flux fluorescence, at 10 µM, active compounds read high, beyond 3SD, as % of vehicle-control signal
[14] = molecular target: Potassium voltage-gated channel subfamily KQT member 2 (Rattus norvegicus) (UniProt O88943); test: KCNQ2 potassium channel activity enhancers – cell-based, CHO, FluxOR thallium flux, duplicate, confirmation (AID 2287;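 active means fluorescence ratio rising 3 SD or more over the vehicle control mean in both replicates, plus primary screen hit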;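 further: peak minus minimum thallium fluorescence divided by baseline after K/Tl stimulus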); settings: CHO-KCNQ2 cells, FluxOR thallium flux fluorescence; at 10 µM; active compounds read high
[15] = molecular target: Inward rectifier potassium channel 2 (Mus musculus) (UniProt P35561); test: PubChem AID 2345; settings: HEK293 Kir2.1, FluxOR thallium flux fluorescence; at 10 µM; active compounds read high
[16] = molecular target: Potassium voltage-gated channel subfamily KQT member 2 (Rattus norvegicus) (UniProt O88943); test: W236L mutant KCNQ2 current enhancers – cell-based, rat KCNQ2 W236L, CHO, automated patch clamp, mechanism study for KCNQ2 potentiator project (AID 2558;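 active means current increase at least 3 SD of the untreated controls above them in both duplicate recordings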); settings: at 25 µM
[17] = test system: TRPC4 beta (transient receptor potential cation channel C4), mouse; test: TRPC4 cation channel opening, retest – cell-based, Fluo4 calcium, HEK293 TRPC4beta/mu-opioid, duplicates, 10 µM, confirmation (AID 2426;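 active means fluorescence ratio normalized to control raised more than 50% in primary screen plus both repeat runs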); settings: Fluo4 calcium fluorescence, at 10 µM; active compounds read high
[18] = test system: transient receptor potential cation channel C4 beta (TRPC4), mouse; test: TRPC4 cation channel opening, second retest – cell-based, second round, Fluo4, HEK293 TRPC4beta/mu-opioid, 1 µM, confirmation (AID 2461;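 active means primary screen active and over 50% activation in each of two duplicate runs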); settings: Fluo4 calcium fluorescence, at 1 µM; active compounds read high
[19] = test system: TRPC4 (transient receptor potential cation channel C4 beta), mouse; test: potentiation of DAMGO EC20 TRPC4 response – cell-based, second round, Fluo-4, HEK293 TRPC4beta/mu-opioid, 1 µM, confirmation (AID 2554;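 active means primary screen hit whose fluorescence ratio, in both repeats, exceeds the weak agonist control mean by 3 SD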); settings: DAMGO EC20, Fluo-4 calcium flux, at 1 µM; active compounds read high
[20] = test system: TRPC4 beta (transient receptor potential cation channel C4), mouse; test: potentiation of DAMGO EC20 TRPC4 response – cell-based, Fluo-4, HEK293 TRPC4beta/mu-opioid, confirmation (AID 2555;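 active means primary screen hit whose calcium fluorescence ratio, in both repeats, exceeds the weak agonist control mean by 3 SD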); settings: DAMGO EC20, Fluo-4 calcium flux, at 10 µM; active compounds read high
[21] = molecular target: Short transient receptor potential channel 4 (Mus musculus) (UniProt Q9QUQ5); test: blockers of DAMGO-evoked TRPC4 calcium flux – cell-based, Fluo4, HEK293 TRPC4beta/mu-opioid, confirmation (AID 2636;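 active means calcium signal cut by more than 3 SD below the full-agonist control yet still positive, in both repeats and the earlier primary screen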); settings: at 10 µM; active compounds read high
[22] = molecular target: Short transient receptor potential channel 4 (Mus musculus) (UniProt Q9QUQ5); test: blockers of DAMGO-evoked TRPC4 calcium flux – cell-based, second round, Fluo4, HEK293 TRPC4beta/mu-opioid, 1 µM, confirmation (AID 2637;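 active means calcium signal ratio cut to more than 3 SD under the fully stimulated control mean yet still positive, in both repeats and the primary screen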); settings: at 1 µM; active compounds read high
[23] = molecular target: Short transient receptor potential channel 4 (Mus musculus) (UniProt Q9QUQ5); test: calcium entry via TRPC4 opening agents – cell-based, HEK293 TRPC4/mu-opioid, Fluo-4 calcium, dose response (AID 434937;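 active means primary screen activator hit with a dose response curve and TRPC4 channel activation at any tested dose; inactive means no activation, no dose response, or not a primary hit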)
[24] = molecular target: Short transient receptor potential channel 4 (Mus musculus) (UniProt Q9QUQ5); test: potentiation of DAMGO-evoked TRPC4 calcium signal – cell-based, HEK293 TRPC4/mu-opioid, Fluo-4 calcium, EC20 DAMGO, dose response (AID 434941;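 active means earlier screen potentiator hit that boosts the TRPC4 ion channel at some dose, with a dose response; inactive means no potentiation, no dose response, or not a prior hit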;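 further: calcium entry triggered by an EC20 dose of DAMGO at the co-expressed mu-opioid receptor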)
[25] = molecular target: Short transient receptor potential channel 4 (Mus musculus) (UniProt Q9QUQ5); test: block of DAMGO-driven TRPC4 calcium entry – cell-based, HEK293 TRPC4/mu-opioid, Fluo-4 calcium, dose response (AID 434942;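 active means primary screen inhibitor hit that blocks the TRPC4 channel at some tested dose, yielding a dose curve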)
[26] = molecular target: Short transient receptor potential channel 6 (Mus musculus) (UniProt Q61143); test: TRPC6 blockade by TRPC4 inhibitor hits – cell-based, HEK293, membrane potential dye, duplicate, selectivity assay for TRPC4 inhibitor project, confirmation (AID 434948;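 active means active in primary screen and both duplicates, each dropping signal beyond three positive-control SD with fluorescence still positive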); settings: HEK293 TRPC6, membrane potential dye fluorescence, at 10 µM, stimulated with maximal-effect acetylcholine; active compounds read high
[27] = molecular target: Short transient receptor potential channel 6 (Mus musculus) (UniProt Q61143); test: TRPC6 opening by TRPC4 activator hits – cell-based, HEK293, membrane potential dye, duplicate, selectivity assay for TRPC4 activator project, confirmation (AID 434950;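 active means membrane potential signal rise above negative control mean plus 3 SD in both duplicates, also active in the earlier TRPC4 screen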); settings: HEK293 TRPC6, membrane potential fluorescence, at 10 µM; activation: active compounds read high; outcome: activation
[28] = molecular target: Short transient receptor potential channel 6 (Mus musculus) (UniProt Q61143); test: positive modulators of mouse TRPC6 channel – HEK293 cells, membrane potential dye, duplicate, selectivity assay for TRPC4 potentiator project, confirmation (AID 434952;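 active means compound raising the membrane signal above positive-control mean plus 3 SD in both repeats, and a primary screen hit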); settings: HEK293 TRPC6, membrane potential dye fluorescence, at 10 µM, maximal acetylcholine added after compound; active compounds read high
[29] = molecular target: Short transient receptor potential channel 4 (Mus musculus) (UniProt Q9QUQ5); test: calcium flux activators in TRPC4/5HT1a cells, counter-screen for TRPC4 activator project, cell-based, second counter screen, HEK293 TRPC4/5HT1a, Fluo-4 (AID 434977;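 active means calcium signal rise above buffer-control mean plus 5 SD in both duplicates, and also a hit in the primary screen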); settings: Fluo-4 calcium flux, at 10 µM; active compounds read high
[30] = serotonin-gated TRPC4 signal block – cell-based, second counter screen, HEK293 TRPC4/5HT1a, Fluo-4, counter-screen for TRPC4 inhibitor project, confirmation (AID 434978;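 active means primary screen active whose calcium signal fell more than 3 SD beyond the full-serotonin control mean in both duplicate plates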;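 further: serotonin given first at submaximal then at maximal dose after compound preincubation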); settings: Fluo-4 calcium flux, at 10 µM, serotonin added to trigger calcium flux; active compounds read high
[31] = test system: TRPC4 (mouse), co-expressed with 5HT1a in HEK293; test: enhancement of serotonin-evoked TRPC4 response – cell-based, second counter screen, HEK293 TRPC4/5HT1a, Fluo-4, counter-screen for TRPC4 potentiator project, confirmation (AID 434979;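 active means signal rise over 3 SD above mean of control wells given weak agonist, in both repeats and first screen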); settings: Fluo-4 calcium flux, at 10 µM, serotonin added at its EC20 dose; active compounds read high
[32] = nonspecific calcium rise without TRPC4 – cell-based, HEK293 mu-opioid receptor line, counter-screen for TRPC4 activator project, confirmation (AID 449723;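 active means hit in primary screen, with calcium signal over 5 SD above buffer well mean in both duplicates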;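 further: counter screen cells carry the mu-opioid receptor alone and lack TRPC4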); settings: HEK293 mu-opioid cells, Fluo-4 calcium fluorescence, at 10 µM; active compounds read high
[33] = nonspecific potentiation of DAMGO calcium response – cell-based, HEK293 mu-opioid receptor line, counter-screen for TRPC4 allosteric potentiator project, confirmation (AID 449724;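 active means calcium signal rise more than 3 SD above the low-dose agonist control mean, in both duplicate plates and the primary screen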); settings: HEK293 mu-opioid receptor cells, Fluo-4 calcium flux, at 10 µM, compound added before EC20 DAMGO stimulus; active compounds read high

Sequence of Potassium voltage-gated channel subfamily KQT member 1 (Homo sapiens) (P51787 whole entry, looked up): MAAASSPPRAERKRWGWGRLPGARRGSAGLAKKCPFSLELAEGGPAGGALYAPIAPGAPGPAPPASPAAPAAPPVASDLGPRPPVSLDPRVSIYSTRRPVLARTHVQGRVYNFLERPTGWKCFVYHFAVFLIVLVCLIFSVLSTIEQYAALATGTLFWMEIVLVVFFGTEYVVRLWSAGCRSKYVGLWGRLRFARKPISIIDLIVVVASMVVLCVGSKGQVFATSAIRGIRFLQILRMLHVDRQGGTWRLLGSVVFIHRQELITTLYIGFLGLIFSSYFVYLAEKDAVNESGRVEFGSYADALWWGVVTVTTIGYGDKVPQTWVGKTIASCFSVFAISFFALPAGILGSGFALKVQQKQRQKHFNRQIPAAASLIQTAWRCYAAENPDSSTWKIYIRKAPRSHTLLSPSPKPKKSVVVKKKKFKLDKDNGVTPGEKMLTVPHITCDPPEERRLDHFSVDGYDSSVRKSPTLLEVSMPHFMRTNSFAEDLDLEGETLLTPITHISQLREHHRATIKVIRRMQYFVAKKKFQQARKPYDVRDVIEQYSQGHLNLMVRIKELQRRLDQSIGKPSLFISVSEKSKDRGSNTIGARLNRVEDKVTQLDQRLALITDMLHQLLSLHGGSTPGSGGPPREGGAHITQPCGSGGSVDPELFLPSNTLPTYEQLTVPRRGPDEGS
Sequence of Short transient receptor potential channel 6 (Mus musculus) (Q61143 whole entry, looked up): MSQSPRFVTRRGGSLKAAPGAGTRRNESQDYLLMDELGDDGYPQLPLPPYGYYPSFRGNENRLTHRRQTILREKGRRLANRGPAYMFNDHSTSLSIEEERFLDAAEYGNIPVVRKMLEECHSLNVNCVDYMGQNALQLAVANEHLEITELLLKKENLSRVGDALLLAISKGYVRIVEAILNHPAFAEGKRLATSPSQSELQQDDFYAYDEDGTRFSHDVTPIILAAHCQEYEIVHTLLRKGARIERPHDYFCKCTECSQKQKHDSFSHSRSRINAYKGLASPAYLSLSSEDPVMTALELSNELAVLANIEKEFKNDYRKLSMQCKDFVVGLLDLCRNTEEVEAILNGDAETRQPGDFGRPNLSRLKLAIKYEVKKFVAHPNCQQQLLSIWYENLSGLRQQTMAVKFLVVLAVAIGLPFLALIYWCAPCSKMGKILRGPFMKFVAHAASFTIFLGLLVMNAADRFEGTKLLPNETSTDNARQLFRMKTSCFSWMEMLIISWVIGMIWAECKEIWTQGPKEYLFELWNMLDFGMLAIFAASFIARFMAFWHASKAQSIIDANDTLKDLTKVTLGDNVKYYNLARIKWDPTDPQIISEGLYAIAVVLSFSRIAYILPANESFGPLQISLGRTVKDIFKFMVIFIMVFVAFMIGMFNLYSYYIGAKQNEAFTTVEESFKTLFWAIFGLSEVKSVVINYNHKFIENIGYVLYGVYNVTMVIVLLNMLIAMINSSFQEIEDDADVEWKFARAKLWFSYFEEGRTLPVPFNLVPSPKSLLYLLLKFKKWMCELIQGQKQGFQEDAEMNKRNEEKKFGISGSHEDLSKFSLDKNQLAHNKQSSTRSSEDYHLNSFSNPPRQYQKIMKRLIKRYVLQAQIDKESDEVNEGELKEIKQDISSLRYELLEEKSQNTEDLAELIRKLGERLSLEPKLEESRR
Sequence of Short transient receptor potential channel 4 (Mus musculus) (Q9QUQ5 whole entry, looked up): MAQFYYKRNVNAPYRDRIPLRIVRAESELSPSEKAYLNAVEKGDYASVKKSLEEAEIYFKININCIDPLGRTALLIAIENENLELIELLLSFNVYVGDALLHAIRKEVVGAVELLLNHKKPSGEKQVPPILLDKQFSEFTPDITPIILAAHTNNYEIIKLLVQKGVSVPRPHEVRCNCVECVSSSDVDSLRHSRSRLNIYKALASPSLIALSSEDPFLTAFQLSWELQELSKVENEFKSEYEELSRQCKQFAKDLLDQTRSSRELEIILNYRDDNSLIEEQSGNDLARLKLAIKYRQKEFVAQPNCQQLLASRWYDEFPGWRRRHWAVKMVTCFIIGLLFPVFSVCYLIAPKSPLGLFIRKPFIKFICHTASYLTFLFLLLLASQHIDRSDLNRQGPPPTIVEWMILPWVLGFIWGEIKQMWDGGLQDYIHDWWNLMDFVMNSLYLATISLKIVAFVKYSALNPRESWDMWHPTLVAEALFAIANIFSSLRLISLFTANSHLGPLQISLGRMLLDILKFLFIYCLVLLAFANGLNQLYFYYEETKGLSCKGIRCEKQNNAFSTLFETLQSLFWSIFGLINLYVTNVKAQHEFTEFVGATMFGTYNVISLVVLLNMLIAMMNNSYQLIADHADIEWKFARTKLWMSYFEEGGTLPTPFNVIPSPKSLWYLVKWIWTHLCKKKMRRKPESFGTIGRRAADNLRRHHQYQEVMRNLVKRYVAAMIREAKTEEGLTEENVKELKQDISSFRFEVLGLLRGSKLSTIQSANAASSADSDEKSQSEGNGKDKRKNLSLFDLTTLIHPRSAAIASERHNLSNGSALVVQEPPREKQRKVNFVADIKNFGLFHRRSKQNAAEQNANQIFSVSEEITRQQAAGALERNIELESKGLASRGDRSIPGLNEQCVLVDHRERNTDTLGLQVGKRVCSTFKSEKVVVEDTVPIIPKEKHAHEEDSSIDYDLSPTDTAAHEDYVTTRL
Sequence of Inward rectifier potassium channel 2 (Mus musculus) (P35561 whole entry, looked up): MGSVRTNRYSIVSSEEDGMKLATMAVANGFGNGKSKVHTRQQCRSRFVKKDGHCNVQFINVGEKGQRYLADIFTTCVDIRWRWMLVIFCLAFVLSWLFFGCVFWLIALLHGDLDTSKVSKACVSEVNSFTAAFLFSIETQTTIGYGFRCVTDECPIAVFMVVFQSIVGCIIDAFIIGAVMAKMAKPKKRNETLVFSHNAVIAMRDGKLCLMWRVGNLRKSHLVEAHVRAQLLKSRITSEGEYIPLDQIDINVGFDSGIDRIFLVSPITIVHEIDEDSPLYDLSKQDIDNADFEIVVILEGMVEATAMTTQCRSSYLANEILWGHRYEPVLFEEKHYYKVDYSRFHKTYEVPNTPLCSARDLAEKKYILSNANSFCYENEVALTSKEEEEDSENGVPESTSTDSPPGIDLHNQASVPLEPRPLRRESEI
Sequence of Voltage-gated inwardly rectifying potassium channel KCNH2 (Homo sapiens) (Q12809 whole entry, looked up): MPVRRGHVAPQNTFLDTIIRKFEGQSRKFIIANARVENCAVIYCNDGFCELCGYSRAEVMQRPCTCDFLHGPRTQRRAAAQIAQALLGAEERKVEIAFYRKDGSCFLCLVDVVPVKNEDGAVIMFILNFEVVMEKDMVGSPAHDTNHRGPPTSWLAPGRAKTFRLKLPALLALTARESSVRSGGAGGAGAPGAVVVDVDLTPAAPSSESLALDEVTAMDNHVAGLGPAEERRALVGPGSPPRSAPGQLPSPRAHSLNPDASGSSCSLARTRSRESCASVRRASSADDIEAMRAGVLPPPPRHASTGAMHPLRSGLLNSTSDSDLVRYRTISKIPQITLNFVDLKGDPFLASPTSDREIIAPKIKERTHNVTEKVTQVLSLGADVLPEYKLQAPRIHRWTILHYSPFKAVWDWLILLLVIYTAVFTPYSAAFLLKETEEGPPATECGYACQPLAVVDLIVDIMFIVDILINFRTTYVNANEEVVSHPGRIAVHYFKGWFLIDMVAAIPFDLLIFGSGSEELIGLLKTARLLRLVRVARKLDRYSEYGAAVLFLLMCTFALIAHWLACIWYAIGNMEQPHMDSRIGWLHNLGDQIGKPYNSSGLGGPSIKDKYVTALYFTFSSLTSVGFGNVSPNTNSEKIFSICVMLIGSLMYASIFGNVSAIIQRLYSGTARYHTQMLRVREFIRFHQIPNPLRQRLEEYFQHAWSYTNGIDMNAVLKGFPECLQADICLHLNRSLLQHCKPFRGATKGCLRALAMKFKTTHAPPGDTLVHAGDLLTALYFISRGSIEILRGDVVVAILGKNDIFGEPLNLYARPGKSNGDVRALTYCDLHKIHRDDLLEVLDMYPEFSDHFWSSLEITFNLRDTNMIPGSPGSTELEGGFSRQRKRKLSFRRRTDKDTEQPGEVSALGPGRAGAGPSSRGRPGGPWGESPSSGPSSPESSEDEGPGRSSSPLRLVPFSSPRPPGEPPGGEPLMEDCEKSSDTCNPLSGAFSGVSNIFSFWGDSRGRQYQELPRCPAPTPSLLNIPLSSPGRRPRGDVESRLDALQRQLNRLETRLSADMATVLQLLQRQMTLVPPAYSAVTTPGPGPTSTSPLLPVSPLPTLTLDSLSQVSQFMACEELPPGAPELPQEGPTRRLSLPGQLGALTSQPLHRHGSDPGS

## CC(C)(c1ccccc1)c1ccc(OCCN)cc1
[1]
  Tl flux remaining, % of negative control (active compounds read low): 30.5% (active)
[2]
  outcome: inactive
[3]
  outcome: inactive
[4]
  outcome: inactive
[5]
  inhibition: 36.1% (active)

## CC(NCc1ccccc1OC1CCCC1)c1ccccc1 (stereo not given)
[1]
  Tl flux remaining, % of negative control (active compounds read low): 23.5% (active)
[2]
  outcome: inactive
[3]
  outcome: inactive
[4]
  outcome: inactive
[5]
  inhibition: 23.4% (active)
[6]
  membrane potential signal change: 416% (active)
[7]
  outcome: inactive
[8]
  percent change from control (negative = decrease, positive = increase): 114% (active)
[9]
  inhibition: 79.5% (active)
[10]
  inhibition: 83% (active)
[11]
  activation: 122% (active)

## c1ccc(CSc2nnc(-c3ccco3)n2Cc2ccccc2)cc1
[1]
  Tl flux remaining, % of negative control (active compounds read low): 54% (active)
[2]
  outcome: inactive

## CC(C)Cc1nnc(NC(=O)CCc2ccccc2)s1
[1]
  outcome: inactive
[2]
  outcome: inactive
[12]
  activity increase over 3SD of controls: 45% (active)
[13]
  activation over 3SD threshold: -19.5%
[14]
  potentiation, less the hit threshold: -14.9%
[15]
  activity over 3SD threshold: -23.2%

## COc1ccc(C(=O)Nc2ncc3c(n2)-c2ccccc2CC3)cc1
[1]
  outcome: inactive
[2]
  outcome: inactive
[12]
  activity increase over 3SD of controls: -7.8%
[13]
  activation over 3SD threshold: 8.3% (active)
[14]
  potentiation, less the hit threshold: -1%
[15]
  activity over 3SD threshold: -29.6%
[16]
  outcome: inactive

## O=C(/C=C/Sc1ncn[nH]1)c1ccc(Cl)cc1
[1]
  outcome: inactive
[2]
  outcome: inactive
[12]
  activity increase over 3SD of controls: -4%
[13]
  activation over 3SD threshold: 0.3% (active)
[14]
  potentiation, less the hit threshold: -17.8%
[15]
  activity over 3SD threshold: -56.5%

## O=C(Nc1ccc(Oc2ccccc2)cc1)c1ccco1
[1]
  outcome: inactive
[2]
  outcome: inactive
[12]
  activity increase over 3SD of controls: -13.5%
[13]
  activation over 3SD threshold: 26% (active)
[14]
  potentiation, less the hit threshold: 37.7% (active)
[15]
  activity over 3SD threshold: -25.3%
[16]
  current increase over 3SD of negative controls (%), active compounds read high: 9.43% (active)

## COc1cccc(CNCCc2c[nH]c3ccccc23)c1OCc1ccccc1F
[1]
  Tl flux remaining, % of negative control (active compounds read low): 23.5% (active)
[2]
  outcome: inactive

## COc1ccc(-c2n[nH]c(C)c2-c2ccccc2OC)c(O)c1
[1]
  outcome: inactive
[2]
  outcome: inactive
[12]
  activity increase over 3SD of controls: 28.7% (active)
[13]
  activation over 3SD threshold: 56.3% (active)
[14]
  potentiation, less the hit threshold: -12.6%
[15]
  activity over 3SD threshold: -44.6%
[17]
  outcome: inactive
[18]
  outcome: inactive
[19]
  outcome: inactive
[20]
  outcome: inactive
[21]
  outcome: inactive
[22]
  outcome: inactive
[23]
  outcome: inactive
[24]
  outcome: inactive
[25]
  outcome: inactive
[26]
  outcome: inactive
[27]
  outcome: inactive
[28]
  outcome: inactive
[29]
  outcome: inactive
[30]
  outcome: inactive
[31]
  outcome: inactive
[32]
  outcome: inactive
[33]
  outcome: inactive

## CC1(c2ccccc2Cl)NC(=O)N(CC(=O)NC(=O)NCc2ccco2)C1=O (stereo not given)
[1]
  outcome: inactive
[2]
  outcome: inactive
[12]
  activity increase over 3SD of controls: 15.2% (active)
[13]
  activation over 3SD threshold: -28.7%
[14]
  potentiation, less the hit threshold: -11.8%
[15]
  activity over 3SD threshold: -15.3%
